# The list is not random: actives were taken first. Their share in the collection is about 3.4%.
# MITF act – activators of MITF-driven TRPM1 promoter activity in SK-MEL-5 cells. SK-MEL-5 TRPM1-promoter luciferase, 24 h; % of positive control, neutral wells = 0. activation, % at 12.5 µM. 300,000 compounds, 0.75% hits. AID 588334;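 active means mean activation of at least 80% with every replicate also reaching 80%; inconclusive means mean reaches 80% but some replicate falls short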;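 further: 0% = neutral control wells and 100% = parthenolide positive control wells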
# Wnt act – Wnt/beta-catenin pathway activation. 300,000 compounds, 1.2% hits. AID 743398. Wnt/beta-catenin reporter cell assay, activator, plate reader. activation, % at 9.35 µM; in the data active means activation above about 30%, passing the limit was not always enough; inconclusive means no clear call, values can overlap the other calls;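 further: 0% = neutral control wells and 100% = positive control wells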
# Env fusion inh – inhibitors of HIV Env-mediated cell fusion; 360,000 compounds, 1.1% hits; inhibition, % at 12.3 µM; HeLa-JRFL Env/CEM21 cell fusion, luciferase;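 active means mean replicate inhibition score of at least 50 and every replicate individually at or above 50; inconclusive means only one of the two criteria met; inactive means mean below 50 and not all replicates reaching 50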;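 further: 0% = plate neutral controls and 100% = maraviroc near 300 nM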
# esBAF inh – SWI/SNF esBAF complex inhibition; AID 602393; mouse ES cells, Bmi1-luciferase knock-in reporter, 24 h; 100% = twice the neutral-well signal; 350,000 compounds, 2% hits; reporter increase, % at 12.5 µM; in the data active means activation above about 40%; inconclusive means no clear call, values can overlap the other calls;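 further: 0% = median of the plate's neutral control wells and 100% = double that signal; a rise in the Bmi1 reporter signal indicates esBAF inhibition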
# miR122 inh – blocks miR-122 activity in Huh7 sensor cells | Huh7 miR-122 Renilla luciferase sensor, 48 h; neutral wells = 0, positive control = 100 | activation (reporter increase), % at 12.5 µM | 340,000 compounds, 0.3% hits;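 active means mean replicate activation score at least 90 and every replicate individually at or above 90; inconclusive means only one of the two criteria met; inactive means neither criterion met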;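 further: higher luciferase means less miR-122 activity so hits act as miR-122 inhibitors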
# Numbers without * were called inactive; i = inactive; ? = inconclusive; / = not tested or not shown; [ ] = remark or other dose.
SMILES,MITF act,Wnt act,Env fusion inh,esBAF inh,miR122 inh
Cc1cccc2nc(COc3ccc4ccccc4c3Br)cn12,100*,0,-94,/,/
Cc1cc(C)c(OCC(=O)Nc2cccc(O)c2)cc1C,?,/,/,55*,-1
COc1ccc(S(=O)(=O)N2CCOCC2)cc1NC(=O)CCCOc1ccc(Cl)cc1C,-4,-2,36,6,1
Cc1ccc(NC(=O)CCC(=O)c2cccs2)c(Br)c1,86*,23,-65,/,-4
CCCC1c2ccc(C)n2CCN1C(=O)Nc1ccccc1Cl (stereo unspecified),48,/,/,63*,13
O=C(Nc1ccc2c3c(cccc13)CC2)c1ccc(Br)o1,74,/,/,79*,-5
COc1ccc(-c2nc3ccccc3s2)cc1NC(C)=O,68,36*,-67,39,12
COc1ccc(C2CC(c3ccc(Cl)cc3)=NN2c2ccc(S(N)(=O)=O)cc2)cc1 (stereo unspecified),10,-1,-24,-1,-3
C[C@H]1CN([C@@H](C)CO)C(=O)c2cc(C#CC(C)(C)O)cnc2O[C@@H]1CN(C)C(=O)CN(C)C,/,/,-22[16.7 µM],0,3[16.7 µM]
Cc1ccc(-c2csc(NC(=O)c3c(C)noc3C)n2)cc1C,44,-4,/,20,/
c1ccc(-n2nnc(-c3cccnc3)n2)cc1,91*,28,/,58*,-1
O=C(Nc1ccc2ccccc2c1)c1ccccc1[N+](=O)[O-],32,24,-5,51*,/
O=C(CCc1ccccc1)Nc1nc2c(F)cc(F)cc2s1,77,22,-38,?,3
C[C@@H]1CN([C@H](C)CO)S(=O)(=O)c2ccc(C3=CCCC3)cc2O[C@H]1CN(C)C(=O)c1ccncc1,/,/,10[16.7 µM],6,24[16.7 µM]
Cc1cccc2sc(NC(=O)C3CCCO3)nc12 (stereo unspecified),75,/,/,74*,3
Cn1cc(SCC(=O)Nc2nccs2)c2ccccc21,/,26,-66,68*,/
CCN1CCC2(CCN(C(=O)c3cc(COc4cc(C)ccc4C)on3)C2)C1 (stereo unspecified),-4,2,10,5,-2
O=C(C[C@@H]1CC[C@H]2[C@@H](COC[C@H](O)CN2S(=O)(=O)c2ccccc2)O1)NCc1ccc(-c2ccccc2)cc1,/,/,-5[16.7 µM],1,-1[16.7 µM]
CCn1c(SCC(=O)NCCc2ccccc2)nc2c([nH]c3ccccc32)c1=O,-7,3,67*,/,-4
CCN1/C(=C/c2ccc3cc(C)ccc3[n+]2C)Sc2ccc3sccc3c21,-77,-4,61*,-55,-18
C[C@H](CO)N1C[C@H](C)[C@H](CN(C)S(C)(=O)=O)Oc2ccc(NS(=O)(=O)c3ccc(Cl)cc3)cc2CC1=O,/,/,0[16.7 µM],4,-4[16.7 µM]
CC(C)c1ccc(S(=O)(=O)Nc2ccc(-n3cnnn3)cc2)cc1,9,14,13,-3,103*
Cc1ccc(C(=O)N/N=C/C2=Cc3ccccc3OC2C)cc1 (stereo unspecified),25,6,-7,/,/
COc1ccc(CNC(=O)C[C@@H]2CC[C@H]3[C@H](COc4ccc(NC(C)=O)cc4C(=O)N3C)O2)cc1,/,/,4[16.7 µM],4,25[16.7 µM]
Oc1ccc(-c2csc(-c3ccccc3)n2)cc1O,6,7,/,60*,-14
SMILES,MITF act,Wnt act,Env fusion inh,esBAF inh,miR122 inh
COc1cc2oc3cc(C#Cc4ccc(N)cc4)ccc3c(=O)c2cc1OC,-1,-9,?,-2,-7
CN(Cc1ccccc1)C1=CC(=[N+]2CCCC2)CC(C)(C)C1,-75,-6,60*,-35,-9
O=C(Nc1ccc(N=Nc2ccccc2)cc1)c1ccc(Cl)cc1Cl,17,/,/,9,-2
C/C(=N\NC(=O)c1ccccc1)c1ccc(NC(=O)c2cccs2)cc1,24,-1,/,/,-1
O=C(Nc1cccc(-c2cn3c(n2)SCC3)c1)c1ccc2c(c1)OCO2,19,9,-2,49*,-3
COC(=O)C[C@@H]1CC[C@H]2[C@H](COc3ccc(NC(=O)c4ccc(F)cc4)cc3C(=O)N2C)O1,/,/,8[16.7 µM],2,3[16.7 µM]
Cc1noc(C)c1NC(=O)Nc1ccc2c(c1)CC(=O)N([C@@H](C)CO)C[C@@H](C)[C@@H](CN(C)CC1CC1)O2,/,/,-4[16.7 µM],2,-1[16.7 µM]
C[C@H](CO)N1C[C@H](C)[C@H](CN(C)Cc2ccc3c(c2)OCO3)OCCCC[C@H](C)Oc2ccc(NC(=O)Nc3ccc4c(c3)OCO4)cc2C1=O,/,/,66*[16.7 µM],-4,5[16.7 µM]
Cc1ccc(C(=O)CSC2=C(C#N)C(c3ccco3)C3=C(CCCC3=O)N2)cc1 (stereo unspecified),/,-17,-180,1,28
CC(=O)c1cccc(NC(=O)c2ccc3c(c2)CCCC3)c1,113*,24,-178,15,/
Cc1cc(C)cc(NC(=O)c2cc(C)n(Cc3cccs3)c2C)c1,103*,2,-36,38,/
CCC(=O)N[C@@H]1CC[C@H](CCn2cc(C3CC3)nn2)O[C@H]1CO,/,/,-38[16.7 µM],-3,/
CCOC(=O)Nc1nnc(-c2cccc(OC)c2)s1,28,5,-32,19,-5
CC(=O)Nc1ccc(/C=N/N2CCCCC2)cc1,74,9,-22,62*,2
O=[N+]([O-])c1ccc(N2CCC(=NOCc3ccc(Cl)cc3)CC2)cc1,/,/,75*,-4,-14
Nc1cc2nn(-c3ccccc3)nc2cc1Cl,2,49*,-84,/,/
O=[N+]([O-])c1ccc(NN=Cc2ccc3c(c2)OCO3)nc1,78,-3,-69,93*,/
COc1cc(NC(=O)C(C)C)ccc1NC(=O)c1ccco1,91*,-2,/,17,-2
COc1ccc(C)cc1Nc1nc(-c2c[nH]c3ccccc23)cs1,6,-6,-18,/,/
Cc1ccc(NC(=O)Nc2ccc3c(c2)OCO3)c(OC(F)F)c1,106*,38*,-122,49*,/
COc1ccc(NC(=O)CN2CCCCC2)cc1,17,/,/,8,4
Cc1ccc(Nc2nc3c(c(=O)[nH]2)CCCC3)cc1,37,/,/,70*,0
CS(=O)(=O)Nc1ccc2c(c1)[C@H]1C[C@@H](CC(=O)NCC3CC3)O[C@@H](CO)[C@H]1O2,/,/,-2[16.7 µM],5,4[16.7 µM]
CCOC(=O)c1c(C)[nH]c(N=Nc2ccccc2Cl)c1C,65,46*,-66,64*,-9
O=C(c1cc2sccc2n1Cc1ccc(F)cc1)N1CCN(c2nc3ccccc3s2)CC1,-15,-15,87*,/,1
COc1ccc(C(=O)O/N=C(\N)c2ccccc2)cc1OC,49,56*,-63,?,-3
CC(C)NC(=O)N[C@@H]1CC[C@H](CCN)O[C@H]1CO,/,/,-14[16.7 µM],-1,0[16.7 µM]
